Laboratory results published in PubChem BioAssay AID1259418 (Broad Institute, 2018).
In all, about 3,400 compounds went through this assay and about 840 (25%) were called active. Inconclusive results (about 11%) are left out. Only a sample is shown. Potency and affinity values are given separately. Values without a mark were called inactive.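 Rule for the calls: active = fitted half-maximal concentration of signal decrease at or below twice the sample's top tested concentration; inconclusive = flat curve between -70 and -30 percent, or poor fit; inactive = flat within 30 percent, signal rise, or potency above limit.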

assay: inhibitors of Toxoplasma growth in IFN-γ-primed HeLa – cell-based, ME49Luc, luciferase, 72 h, dose response (AID 1259418); conditions: T. gondii ME49Luc in IFN-y HeLa, hits give low values, -100% = high-dose IFN-γ control wells; at 19.5 µM unless noted

Compound | max activity
O=C(Cn1c(=O)c(S(=O)(=O)c2ccccc2)cc2ccccc21)NC1CCCCC1 | 2.73%
Fc1ccc(CSc2nc(NCc3ccco3)c3ccccc3n2)cc1 | -10.7% [at 2.6 µM]
Cc1nc(-c2cc(S(=O)(=O)N3CCC(Cc4ccccc4)CC3)c(C)s2)sc1C | 9.1% [at 0.16 µM]
CCOc1ccccc1-c1nc(CSc2nc3c(c(=O)[nH]2)CN(CCOC)CC3)c(C)o1 | 20.2% [at 10 µM]
CCc1nc(OCC(=O)Nc2ccccc2F)c2ccccc2n1 | 12.8% [at 10 µM]
COc1ccc(NC(=O)CN2CCC3(CC2)N=C(c2cccc(F)c2)C(=O)N3)cc1Cl | 18.3% [at 5 µM]
Cc1ccc(CSC2=Nc3ccccc3C3=NC(CC(=O)NC4CCCCC4)C(=O)N23)c(C)c1 (stereo not given) | 15.1% [at 5 µM]
O=C(CN1CCC2(CC1)N=C(c1ccc(F)cc1)C(=O)N2)Nc1ccccc1C(F)(F)F | 7.82% [at 10 µM]
O=C(COc1ccccc1Cl)Nc1cncc(-c2nc3ccccc3o2)c1 | -6.28% [at 2.6 µM]
COc1cccc(N(Cc2nc(-c3cccc(Cl)c3)oc2C)S(=O)(=O)c2ccccc2)c1 | 9.67% [at 0.68 µM]
COc1ccc(N(Cc2nc(-c3cccc(C)c3)oc2C)S(=O)(=O)c2ccc(C)cc2)cc1 | -7.34% [at 1.35 µM]
COc1cccc(N(Cc2nc(-c3ccccc3)oc2C)S(=O)(=O)c2ccccc2)c1 | -4.33%
COc1ccc(N(Cc2nc(-c3cccc(C)c3)oc2C)S(=O)(=O)c2ccc(OC)cc2)cc1 | -8.14% [at 0.35 µM]
COc1ccc(N(Cc2nc(-c3cccc(Cl)c3)oc2C)S(=O)(=O)c2ccc(OC)cc2)cc1 | -8.48% [at 2.6 µM]
COc1ccc(CC(=O)N2CCC3(CC2)Nc2cc(F)ccc2-n2cccc23)cc1OC | 6.12% [at 2.6 µM]
COc1ccc(-c2nc3c(s2)CN(S(=O)(=O)c2ccc(C(C)C)cc2)CC3)cc1 | 10.1% [at 0.16 µM]
CCCN1CCc2nc(SCc3nc(-c4ccc(OCC)c(OC)c4)oc3C)[nH]c(=O)c2C1 | 28.6% [at 0.16 µM]
Cc1ccc(-c2coc(-c3ccc(NC(=O)Nc4ccc(F)cc4)cc3)n2)cc1 | 8.43% [at 10 µM]
Cc1c(-c2n[nH]c(=S)n2-c2ccccc2)sc2nc3n(c(=O)c12)CCC3 | -9.68% [at 0.16 µM]
CCc1cccc(NC(=O)COc2nc(CC)nc3ccccc23)c1 | -10.7% [at 10 µM]
Cc1nc(OCC(=O)NCc2ccccc2)c2ccccc2n1 | 19.6% [at 0.16 µM]
Cn1c(=O)c(C(=O)Nc2ccccc2)cc2cccnc21 | 14.2% [at 2.6 µM]
Cn1cccc1C(=O)Nc1ccc2c(c1)CCC(=O)N2 | 85.5%
CCc1nc(OCC(=O)Nc2ccccc2Cl)c2ccccc2n1 | -7.29% [at 1.35 µM]
Cc1nc(C)c(C(=O)N2CCCC2c2nc(-c3ccc(F)cc3F)no2)s1 (stereo not given) | 25.6% [at 10 µM]

Compound | max activity
CCc1nc(OCC(=O)Nc2c(C)cc(C)cc2C)c2ccccc2n1 | 7.02% [at 2.6 µM]
CN1C(=O)c2cc(NC(=O)Cc3cccs3)ccc2OC[C@H]2O[C@@H](CC(=O)NCc3ccc(-c4ccccc4)cc3)CC[C@@H]21 | -7.79% [at 1.2 µM]
Cc1ccc(CNC(=O)Nc2ccc(-c3nc(-c4ccccc4)co3)cc2)cc1 | 90.3% [at 10 µM]
Cc1oc(-c2ccccc2)nc1Cn1nnc(-c2nc(-c3ccccc3Br)no2)c1C | -8.57% [at 0.35 µM]
CC(=O)O[C@H]1C[C@@H](OC(C)=O)C(C)(C)C2C[C@@H](OC(C)=O)[C@@]3(C)C4=CC(=O)O[C@@H](c5ccoc5)[C@]4(C)CCC3[C@]21C (stereo not given in full) | -9.83% [at 5 µM]
Cc1ccc(CNC(=O)Nc2ccc(-c3nc(-c4ccc(C)cc4C)co3)cc2)cc1 | 14.7% [at 0.16 µM]
CCCCC(=O)Nc1ccc(-c2nc(-c3cc(C)ccc3C)co2)cc1 | -7.17% [at 5 µM]
O=C1CNC[C@@H]2[C@H](c3ccc(C#Cc4cccnc4)cc3)[C@@H](CO)N12 | 42.6%
O=C1CNC[C@@H]2[C@H](c3ccc(C#Cc4cccnc4)cc3)[C@H](CO)N12 | 36.8%
N#Cc1ccc(-c2ccc([C@H]3[C@@H](CO)N4C(=O)CNC[C@@H]34)cc2)cc1 | 52.5%
O=C1CC2C(CCN2Cc2ccc(F)cc2)N1CCN1CCOCC1 (stereo not given) | 15.6% [at 10 µM]
Cc1ccc(-c2coc(-c3ccc(NC(=O)c4sccc4C)cc3)n2)c(C)c1 | 14.5%
COC[C@H](N)C(=O)N1CCC(Cc2nnc(SC)n2C)CC1 | 32.3%
Cc1nc(Cn2cnc(-c3nc(C(=O)NCc4cc(F)cc(F)c4)c4ccccn34)c2)cs1 | -10.1%
Cc1ccc(C)c(-c2coc(-c3ccc(NC(=O)Nc4cccc(F)c4)cc3)n2)c1 | 9.94% [at 2.6 µM]
CC(C)Oc1ccc(NC(=O)c2nc3c(n2C(C)C)CCN(C(=O)c2ccccc2)C3)cc1 | -6.92% [at 2.6 µM]
Cc1ccc(-c2nc(Cn3nnc(-c4nc(-c5cccc(C(F)(F)F)c5)no4)c3C)c(C)o2)cc1 | 13.1%
CCOC(=O)CSC1=Nc2ccccc2C2=NC(CC(=O)NCc3ccccc3OC)C(=O)N12 (stereo not given) | -7.6% [at 0.68 µM]
Cc1cccc(-c2nc(Cn3nnc(-c4nc(-c5cccnc5)no4)c3C)c(C)o2)c1 | -5.69% [at 2.6 µM]
O=C(Nc1ccc(-c2nc(-c3ccccc3)co2)cc1)c1ccccc1 | 74.5%
O=C(Nc1ccc(-c2nc(-c3ccccc3)co2)cc1)c1ccc(Cl)cc1 | 21.8% [at 5 µM]
Cc1ccc(-c2coc(-c3ccc(NC(=O)c4cccc(F)c4)cc3)n2)cc1 | 42.3%
O=C(Nc1ccc(-c2nc(-c3ccccc3)co2)cc1)c1ccc(F)cc1 | 21.2% [at 1.35 µM]
COc1ccc(-c2nc(Cn3nnc(-c4nc(-c5cccc(Cl)c5)no4)c3C)c(C)o2)cc1 | -6.44% [at 0.35 µM]
Cc1nc(CCNC(=O)C2CCN(S(=O)(=O)c3cc(F)ccc3F)CC2)cs1 | 21.6% [at 2.6 µM]

Compound | max activity
Cc1ccc(C(=O)Nc2c(C(=O)N3CCN(c4ccccn4)CC3)[nH]c3ccccc23)cc1 | -27.2%
O=C(Cc1cccc(F)c1)Nc1ccc(-c2nc(-c3ccccc3)co2)cc1 | 16.9% [at 2.6 µM]
Cc1ccc(-c2nc(Cn3nnc(-c4nc(-c5ccc(F)cc5)no4)c3C)c(C)o2)cc1 | 22%
CCCC(=O)Nc1ccc(-c2nc(-c3cc(C)ccc3C)co2)cc1 | -11.6% [at 1.35 µM]
COC[C@@H]1CCC[C@]12CN(S(=O)(=O)c1cccs1)CCO2 | -9.83% [at 0.6 µM]
COCC12CCCOC1CCN(S(=O)(=O)c1cn(C)cn1)C2 (stereo not given) | 18.3%
CCSc1ccc(-c2sc(-c3ccc(F)cc3)nc2C)nn1 | 31.6%
O=C(Nc1c(C(=O)NCc2ccccn2)[nH]c2ccccc12)c1ccc(Cl)cc1 | 9.23% [at 1.35 µM]
Cc1ccc2[nH]c(C(=O)NCc3ccccn3)c(NC(=O)c3ccc(Cl)cc3)c2c1 | 27.1% [at 0.35 µM]
Cc1ccc2[nH]c(C(=O)N3CCN(c4ccccn4)CC3)c(NC(=O)c3ccc(F)cc3)c2c1 | -13.6%
Cc1ccc(C(=O)Nc2c(C(=O)NCc3ccccn3)[nH]c3ccccc23)cc1 | -2.99% [at 0.35 µM]
Cc1cccc(C(=O)Nc2c(C(=O)NCc3ccccn3)[nH]c3ccc(C)cc23)c1 | 14.8% [at 10 µM]
Cc1ccc(C(=O)Nc2c(C(=O)NCc3cccnc3)[nH]c3ccc(C)cc23)cc1 | 54.9% [at 2.6 µM]
Cc1cccc(C(=O)Nc2c(C(=O)NCc3cccnc3)[nH]c3ccc(C)cc23)c1 | 28.1% [at 5 µM]
Cc1ccc2[nH]c(C(=O)NCc3cccnc3)c(NC(=O)c3ccc(Cl)cc3)c2c1 | -12% [at 10 µM]
Cc1ccc2c(c1C)-n1cccc1C1(CCN(C(=O)Cc3cccs3)CC1)N2 | 6.55% [at 0.16 µM]
COc1ccc(-c2nc(Nc3cccc(Cl)c3C)c3ccccc3n2)cc1 | 25.3%
Cc1ccc(-c2coc(-c3ccc(NC(=O)Nc4cccc(Br)c4)cc3)n2)cc1 | 22.7% [at 0.16 µM]
Cc1ccccc1-c1noc(-c2nnn(Cc3nc(-c4cccc(Cl)c4)oc3C)c2C)n1 | -11.4% [at 0.16 µM]
Cc1noc(C)c1C1CCCN1Cc1cn(C(C)C)c2ccccc12 (stereo not given) | 17.5% [at 10 µM]
Cc1cc(C2CCCN2Cc2cn(C(C)C)c3ccccc23)on1 (stereo not given) | 5.01%
Clc1ccc(CSc2nc(NC3CCCCC3)c3ccccc3n2)cc1 | 26.1% [at 2.6 µM]
CC(C)c1ccc(S(=O)(=O)N2CCC3(CC2)NCCN=C3NC2CCCC2)cc1 | -14.4% [at 10 µM]
CC(C)c1ccc(S(=O)(=O)N2CCC3(CC2)NCCN=C3NC2CCCCC2)cc1 | 20% [at 0.16 µM]
CC(C)c1ccc(S(=O)(=O)N2CCC3(CC2)NCCN=C3NC2CCCCCC2)cc1 | 17.1% [at 0.16 µM]
